Screening results from PubChem.
LANA-H2B inh: blocks KSHV LANA binding to histone H2A/H2B. cell-free LANA-H2A/H2B peptide, fluorescence polarization. inhibition, % (test concentration not listed). hit rate 0.6% among 320,000; in the data active = inhibition mostly above about 10%, no sharp cut-off; inactive = mostly below about 6.7%
Target sequence (Q9QR71 whole entry, looked up): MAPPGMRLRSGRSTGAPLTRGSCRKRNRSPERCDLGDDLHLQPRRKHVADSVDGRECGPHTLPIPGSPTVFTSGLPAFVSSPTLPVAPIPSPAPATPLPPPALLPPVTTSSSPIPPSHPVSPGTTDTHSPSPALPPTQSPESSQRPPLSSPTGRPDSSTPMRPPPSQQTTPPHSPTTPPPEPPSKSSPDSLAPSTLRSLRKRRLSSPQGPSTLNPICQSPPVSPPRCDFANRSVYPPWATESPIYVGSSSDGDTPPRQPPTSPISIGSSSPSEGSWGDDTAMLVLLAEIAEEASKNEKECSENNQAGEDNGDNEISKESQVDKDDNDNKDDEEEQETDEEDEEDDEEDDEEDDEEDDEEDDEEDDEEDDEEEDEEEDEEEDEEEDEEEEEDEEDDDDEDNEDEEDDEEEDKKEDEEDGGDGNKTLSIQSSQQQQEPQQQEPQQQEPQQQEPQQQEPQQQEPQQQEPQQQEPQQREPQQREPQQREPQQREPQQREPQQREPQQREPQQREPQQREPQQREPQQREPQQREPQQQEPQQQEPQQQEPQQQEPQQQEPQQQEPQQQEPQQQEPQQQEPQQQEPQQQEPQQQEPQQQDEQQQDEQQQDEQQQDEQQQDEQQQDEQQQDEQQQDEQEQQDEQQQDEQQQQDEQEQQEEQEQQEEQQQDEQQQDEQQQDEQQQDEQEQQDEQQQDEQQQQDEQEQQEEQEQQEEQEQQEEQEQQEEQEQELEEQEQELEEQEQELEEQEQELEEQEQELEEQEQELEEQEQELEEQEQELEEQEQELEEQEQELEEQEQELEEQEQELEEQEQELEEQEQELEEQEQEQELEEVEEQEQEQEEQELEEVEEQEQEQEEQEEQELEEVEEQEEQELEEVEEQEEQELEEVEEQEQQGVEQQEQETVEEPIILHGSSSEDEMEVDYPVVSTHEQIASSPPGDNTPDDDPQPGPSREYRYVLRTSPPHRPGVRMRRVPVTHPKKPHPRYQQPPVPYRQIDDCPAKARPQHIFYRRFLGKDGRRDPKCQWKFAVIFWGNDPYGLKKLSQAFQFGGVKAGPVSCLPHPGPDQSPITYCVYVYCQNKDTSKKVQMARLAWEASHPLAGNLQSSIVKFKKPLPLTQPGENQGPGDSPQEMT
C-LANA FP: blocks KSHV LANA C-terminal domain binding to DNA; MBP-C-LANA/FAM-LBS DNA binding, fluorescence polarization; inhibition, % at 9 µM; hit rate 0.078% among 340,000;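 active = highest replicate inhibition at or above 60% at 9 µM, even if other replicates fall short; inactive = all replicates below 60% inhibition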;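 also: 0% = neutral control wells and 100% = 4 µM acridine orange control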
RTF Ca sens inh: cardiac RTF calcium desensitization | P19429+P45379 | IANBD-labeled cardiac RTF, Ca2+ fluorescence | inhibition, % at 7.15 µM | hit rate 0.12% among 340,000;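 active = inhibition above the mean inhibition of all tested compounds plus 3 SD, cut at about 17% in these data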;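 also: assay run at fixed EC70 calcium of 1.6 mM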
RTF Ca sens act: increases calcium sensitivity of human cardiac regulated thin filaments | IANBD-labeled TnC RTF fluorescence at EC20 calcium; 0% EC20 calcium, 100% full calcium | activation, % at 7.2 µM | hit rate 0.24% among 340,000;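 active = activation above the mean over all tested compounds plus 3 SD, cut at about 30% in these data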;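 also: rise in fluorescence read as greater calcium sensitivity of cardiac thin filaments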
Keap1-Nrf2 PPI: disrupts human Keap1 binding to Nrf2 peptide; Q14145; hit rate 0.15% among 340,000; AID 504523; inhibition, % at 9.4 µM; Keap1 Kelch-Nrf2 peptide fluorescence polarization, 1536-well; in the data active = inhibition above about 12%;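 also: human Keap1 Kelch domain with fluorescein labeled Nrf2 9mer peptide probe; 0% = neutral control wells and 100% = peptide positive control; higher means more block of Keap1 binding to Nrf2 peptide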
RTF Ca inh conf: cardiac RTF calcium sensitivity inhibition, confirmation | shares compounds with RTF Ca sens inh | hit rate 8% among 360 | inhibition, % at 7.15 µM | reconstituted cardiac thin filaments, calcium sensitivity fluorescence | AID 504635; in the data active = inhibition above about 18%
* hit, by the source's call; ! = repeats disagree. A selection: hits, their analogues and other compounds. The true share with any hit is near 0.98%.

For CC(C)CCNC(=O)c1onc(CSc2ccccc2)c1C(=O)NCCC(C)C the results were LANA-H2B inh 1, C-LANA FP 1, RTF Ca sens inh 12, RTF Ca sens act 1 and Keap1-Nrf2 PPI 5.
For Nc1ccc(C(=O)N/N=C/c2cn(Cc3ccc(F)cc3)c3ccccc23)cc1 the results were LANA-H2B inh 0, C-LANA FP 0, RTF Ca sens inh 2, RTF Ca sens act -6 and Keap1-Nrf2 PPI 4.
For O=C(O)c1ccc(-n2cccc2/C=C2/SC(=O)N(CC(=O)N3CCCC3)C2=O)cc1 the results were LANA-H2B inh 4, C-LANA FP 64*, RTF Ca sens inh 26*, RTF Ca sens act -8, Keap1-Nrf2 PPI 3 and RTF Ca inh conf 8.
For NNC(=O)c1ccc2nc(-c3ccc(Br)cc3)cn2c1 the results were LANA-H2B inh -6, C-LANA FP 2, RTF Ca sens inh 22*, RTF Ca sens act -1, Keap1-Nrf2 PPI 3 and RTF Ca inh conf -2.
For CCN(C(=O)CSc1nnc(-c2ccccc2OC)n1N)c1c(N)n(Cc2ccccc2)c(=O)[nH]c1=O the results were C-LANA FP 0, RTF Ca sens inh -1, RTF Ca sens act 7 and Keap1-Nrf2 PPI -4.
For N#Cc1c(F)cccc1N1CCN(Cc2ccc3c(c2)OCO3)CC1 the results were LANA-H2B inh -1, C-LANA FP 0, RTF Ca sens inh 18*, RTF Ca sens act -5, Keap1-Nrf2 PPI 3 and RTF Ca inh conf -2.
N#CC1=C(N)SC(N)=C(C#N)C1c1ccoc1 was read as LANA-H2B inh 0.
For O=[N+]([O-])c1ccccc1CCc1cnc(Cl)s1 the results were LANA-H2B inh -2, C-LANA FP 0, RTF Ca sens inh -10, RTF Ca sens act 4 and Keap1-Nrf2 PPI -5.
Cc1ccc(C(=O)OCC(=O)NC(C)C)cc1S(=O)(=O)N1CCOCC1 was read as LANA-H2B inh -3, C-LANA FP -2, RTF Ca sens inh -8, RTF Ca sens act 2 and Keap1-Nrf2 PPI 2.
Screening O=C1CSC(c2cccc([N+](=O)[O-])c2)N1c1c(F)cccc1F (stereo not given) returned LANA-H2B inh 0, C-LANA FP -1, RTF Ca sens inh 22*, RTF Ca sens act 3, Keap1-Nrf2 PPI -3 and RTF Ca inh conf -6.
Screening COCCn1c(Cc2ccccc2)nnc1SCC(=O)N1CCOCC1 returned LANA-H2B inh 3, C-LANA FP 1, RTF Ca sens inh 2, RTF Ca sens act -4 and Keap1-Nrf2 PPI 2.
`CC(=O)Nc1cc(C(=O)N2CCc3ccccc3C2)ccc1Sc1ccc(C)cc1` gave LANA-H2B inh -2, C-LANA FP 0, RTF Ca sens inh 17*, RTF Ca sens act -2, Keap1-Nrf2 PPI 0 and RTF Ca inh conf -4.
Screening CC1(C)CC(=O)C2=C(C1)N(Cc1ccco1)C(=O)NC2(C(F)(F)F)C(F)(F)F returned LANA-H2B inh 2, C-LANA FP -2, RTF Ca sens inh 18*, RTF Ca sens act -4, Keap1-Nrf2 PPI 0 and RTF Ca inh conf -2.
O=C1OC(CC(=O)N(Cc2nnc(-c3ccc(Cl)cc3)o2)C2CC2)c2ccccc21 (stereo not given) was read as LANA-H2B inh 8, C-LANA FP 1, RTF Ca sens inh -8, RTF Ca sens act 4 and Keap1-Nrf2 PPI -3.
`Cc1n(C)c2cc(Cl)ccc2[n+]1Cc1ccccc1` gave LANA-H2B inh -2, C-LANA FP -1, RTF Ca sens inh -5, RTF Ca sens act 1 and Keap1-Nrf2 PPI -3.
For Nc1c(S(=O)(=O)O)cc(NC(=O)c2ccccc2)c2c1C(=O)c1ccccc1C2=O the results were LANA-H2B inh 0, C-LANA FP 1, RTF Ca sens inh 35*, RTF Ca sens act -11, Keap1-Nrf2 PPI -7 and RTF Ca inh conf 5.
`Cc1nc2nc[nH]n2c(=O)c1CCOC(=O)c1ccccc1F` gave LANA-H2B inh 10*, C-LANA FP -1, RTF Ca sens inh 1, RTF Ca sens act 2 and Keap1-Nrf2 PPI 2.
COc1ccc(C(=O)NC2CCN(S(=O)(=O)c3ccccc3)CC2)cc1 was read as LANA-H2B inh 0, C-LANA FP 1, RTF Ca sens inh -6, RTF Ca sens act 8 and Keap1-Nrf2 PPI -2.
For Cc1ccc(CNC(=O)C2CCC(=O)N2Cc2ccc(F)cc2)cc1 (stereo not given) the results were LANA-H2B inh -3, C-LANA FP -1, RTF Ca sens inh -6, RTF Ca sens act -3 and Keap1-Nrf2 PPI 1.
`O=C(Nc1cc(S(=O)(=O)N2CCOCC2)ccc1N1CCCC1)C1CC1` gave LANA-H2B inh -5, C-LANA FP 1, RTF Ca sens inh 19*, RTF Ca sens act -4, Keap1-Nrf2 PPI -1 and RTF Ca inh conf -3.
`COc1cc(/C=C/C(=O)OCC(=O)NC(=O)NC23CC4CC(CC(C4)C2)C3)ccc1OCC#N` gave LANA-H2B inh -6, C-LANA FP -1, RTF Ca sens inh 18*, RTF Ca sens act 5, Keap1-Nrf2 PPI -3 and RTF Ca inh conf -2.
CCN1CCN(C(=O)c2ccc(Cl)c(S(=O)(=O)N(C)c3ccccc3)c2)CC1 was read as LANA-H2B inh 0, C-LANA FP -4, RTF Ca sens inh -8, RTF Ca sens act -6 and Keap1-Nrf2 PPI 0.
Screening Cc1cc(/C=C2/C(=N)N3C(=NC2=O)SN=C3S(C)(=O)=O)c(C)n1-c1ccccc1F returned LANA-H2B inh 7, C-LANA FP 1, RTF Ca sens inh 14, RTF Ca sens act -2 and Keap1-Nrf2 PPI -4.
`O=[N+]([O-])c1ccc(OCc2cccc(COc3ccc([N+](=O)[O-])cc3)n2)cc1` gave LANA-H2B inh -1, C-LANA FP 3, RTF Ca sens inh 17*, RTF Ca sens act 1, Keap1-Nrf2 PPI -6 and RTF Ca inh conf -4.
`Cc1c(NC(=O)/C=C/c2ccc(S(=O)(=O)N3CCOCC3)cc2)c(=O)n(-c2ccccc2)n1C` gave LANA-H2B inh -2, C-LANA FP -1, RTF Ca sens inh -5, RTF Ca sens act 5 and Keap1-Nrf2 PPI -2.
`O=C(O)c1ccc2c(c1)C(=O)/C(=C\c1ccco1)C2=O` gave LANA-H2B inh 4, C-LANA FP 70*, RTF Ca sens inh 20*, RTF Ca sens act -12, Keap1-Nrf2 PPI 1 and RTF Ca inh conf 1.
CC(/C=C1\SC(=S)N(CCC(=O)Nc2cccc(C(=O)O)c2)C1=O)=C\c1ccccc1 was read as LANA-H2B inh -4, C-LANA FP 16, RTF Ca sens inh -6, RTF Ca sens act -1 and Keap1-Nrf2 PPI 3.
`COc1ccc([N+](=O)[O-])cc1NC(=O)CSc1nncn1-c1ccccc1` gave LANA-H2B inh -3, C-LANA FP 1, RTF Ca sens inh 19*, RTF Ca sens act -8, Keap1-Nrf2 PPI 2 and RTF Ca inh conf 1.
